ssDAF12 agonist = S. stercoralis DAF-12 nuclear receptor activators, primary screen, cell-based, luminescence, HEK293, GRIP1 co-expression, lit1-tk-luc | HEK293 ssDAF-12/GRIP1 lit1-tk-luc reporter; % of 3 µM dafachronic acid response | Nuclear hormone receptor DAF-12 (Strongyloides stercoralis) | 370,000 tested, 1% active | AID 652126, 2013 | activation, % at 6.8 µM;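 active = activation above the mean over all tested compounds plus 3 SD, cut at about 0.9% in these data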;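 also: 0% = DMSO-only wells and 100% = 3 µM delta7-dafachronic acid wells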
hgDAF12 agonist = H. glycines DAF-12 receptor agonists, primary screen, cell-based, luminescence, HEK293, GAL4 fusion, UAS-luciferase; Nuclear hormone receptor DAF-12 (Heterodera glycines), GAL4 fusion; HEK293 GAL4-hgDAF12 UAS-luciferase reporter, agonist luminescence; normalized to butyrate control; activation, % at 6.8 µM; 370,000 tested, 1.8% active; AID 687014, 2013;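 active = activation above a cutoff set at the mean of all screened compounds plus 3 SD, cut at about 10% in these data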;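 also: 0% = DMSO wells and 100% = sodium butyrate wells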
hcDAF-12 act = H. contortus DAF-12 nuclear receptor activators, primary screen, cell-based, luminescence, HEK293, lit1-tk-luc reporter | HEK293 hcDAF-12 lit1-tk-luc reporter; 0% DMSO, 100% Δ7-dafachronic acid | AID 652067, 2013 | 370,000 tested, 1.4% active | activation, % at 6.8 µM;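 active = activation above the mean of all tested compounds plus 3 SD, cut at about 5.5% in these data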;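 also: 100% = response to 3 µM Δ7-dafachronic acid high control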
NF-kB expr up = activators of NF-kB expression in neurons, primary screen, cell-based, HTS; 190,000 tested, 1.6% active; human neuronal cells, NF-kB reporter expression; stronger effect = higher value; fold change at 12.5 µM; AID 1239, 2008; in the data active = fold change above about 3.3
APP 5'UTR act = activators of APP 5'UTR luciferase reporter, primary screen, SH-SY5Y cells; activation, % at 2 µM; 190,000 tested, 1% active; AID 1276, 2008; SH-SY5Y APP 5'UTR luciferase reporter, luminescence; zero percent = DMSO vehicle wells;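 active = activation above a set limit, based on mean plus 3 SD of controls, cut at about 140% in these data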
Starred values were filed as active, the others as inactive; x = no result shown. An excerpt weighted towards active compounds, which were near 3.4% of everything screened.

SMILES	ssDAF12 agonist	hgDAF12 agonist	hcDAF-12 act	NF-kB expr up	APP 5'UTR act
C=CCOc1ccc(C(=O)NC2CCCCC2)cc1	-0.7	10.5*	4.4	2.07	23.2
CCC(CO)Nc1cccc2c1S(=O)(=O)N(Cc1cn(Cc3ccc(C(F)(F)F)cc3)nn1)Cc1ccccc1O2 (centres undefined)	-2.0	-3.9	-1.8	x	x
CC(C)(C)NC(=O)NC(=O)COc1ccccc1C#N	-0.4	8.9	1.7	2.13	186.6*
Clc1ccc(SCc2cn3ccsc3n2)cc1	-0.7	11.4*	0.6	2.29	72.0
CCN(C(=O)CN1CCN(c2nc(-c3ccccc3)cs2)CC1)c1ccccc1C	-2.0	-5.2	-2.1	x	x
Cc1ccc(/C=N\Nc2nc3ccc(Cl)cc3[nH]2)o1	-0.5	8.5	2.6	3.73*	73.4
CC(C)(C)c1csc(NC(=O)c2ccc(Cl)s2)n1	-1.7	-1.1	-1.1	3.58*	87.3
O=C(Nc1nccs1)c1ccc2c(c1)OCO2	-0.4	11.3*	3.6	x	x
Nc1ccc(-n2nc3ccccc3n2)cc1	-1.8	-0.6	-3.3	x	x
COC(=O)c1c(NC(=O)CN2CCN(c3ccccc3Cl)CC2)sc(C)c1C	1.1*	-2.4	4.4	0.97	8.8
Cc1nc2ccc3nc(NC(=O)c4ccco4)sc3c2s1	-0.6	5.5	4.4	x	124.6
CCOC(=O)c1ccc(NC(=O)c2ccc(NS(C)(=O)=O)cc2)cc1	-1.6	-1.9	-1.0	1.37	25.1
COCCCNc1ccn2nc(-c3ccccc3)cc2n1	1.0*	9.7	6.3*	x	x
COCCn1c(SCC(=O)N2CCCCC2)nc2c([nH]c3ccccc32)c1=O	0.6	0.1	3.5	x	x
S=C(Nc1ccccc1Cl)N1CCCCCC1	-0.7	0.8	-0.1	1.62	5.5
O=C(c1ccc(CSc2nc3ccncc3[nH]2)cc1)N1CCN(c2cccc(Cl)c2)CC1	-2.4	-11.0	-4.8	0.47	3.0
Fc1ccc(NCc2cccnc2)cc1F	1.2*	0.6	3.9	1.41	-14.9
CC(C)(C)c1csc(NC(=O)C2=COCCO2)n1	0.2	11.6*	0.9	x	x
CC(NCc1ccco1)C(=O)N1CCCN(C)CC1 (centres undefined)	-1.4	0.8	-1.9	x	x
Cc1ccc(SCC(=O)NC2CCS(=O)(=O)C2)cc1C (centres undefined)	0.2	0.8	0.4	x	x
c1ccc2c(Cn3nnc4ccccc43)cccc2c1	0.0	-0.1	-2.5	1.32	0.2
CCOC(=O)CSC1=NC(=O)/C(=C\c2ccc(Cl)cc2)S1	1.3*	7.8	2.5	1.56	3.3
N#CC1=C(N)SC(N)=C(C#N)C1c1ccnc2ccccc12	-0.2	-0.9	2.9	0.92	10.9
Cc1ccc(Nc2nc(COC(=O)C3CC3)cs2)cc1	-0.9	10.9*	1.8	3.6*	94.6
c1csc(-c2noc(COc3ccc4c(c3)CCCC4)n2)c1	0.4	11.8*	2.8	4.4*	125.7
SMILES	ssDAF12 agonist	hgDAF12 agonist	hcDAF-12 act	NF-kB expr up	APP 5'UTR act
O=C(Nc1ccc(N2CCOCC2)c(Cl)c1)c1c(F)c(F)c(F)c(F)c1F	-0.7	4.1	0.4	0.78	5.7
COc1ccc(NC(=O)/C(C#N)=C/c2ccc[nH]2)c(OC)c1	0.2	3.6	6.5*	x	x
Cn1c(-c2ccc(C=O)s2)nc2ccccc21	-0.4	12.0*	2.7	2.26	40.1
Cn1c(=O)oc2cc(S(=O)(=O)N3CCN(c4ccccc4)CC3)ccc21	2.6*	1.3	1.5	1.23	5.3
CN(C)CC(=O)N[C@@H]1C[C@@H]2O[C@@H](CO)CC[C@@H]2O[C@@H]1CCc1ccc(C#Cc2ccccc2)cc1	-2.3	-3.5	-3.0	x	x
Cc1ccc2c(c1)CCCN2C(=O)Nc1ccc2c(c1)OCO2	1.6*	11.6*	3.6	1.42	115.8
FC(F)(F)c1cccc(-c2cc3nc(NCCOc4ccccc4)ccn3n2)c1	-0.9	11.9*	4.5	x	x
O=C(CCc1ccccc1)N[C@H]1[C@H](OC(=O)c2ccco2)CCC[C@@]12C(=O)N(Cc1ccccc1)c1ccccc12	-2.1	-0.8	-2.4	x	x
C=CCN(CC#Cc1ccccc1)CC=C	-0.9	-1.3	2.1	x	x
CC1=CCC(C(=O)O)C(C(=O)Nc2cccnc2)C1 (centres undefined)	1.7*	1.8	2.1	1.05	2.8
O=C(Nc1ccccc1C(F)(F)F)OCCCN1CCC2(CCC(c3ccccc3)CC2)C1=O (centres undefined)	-2.2	-1.8	-3.8	x	x
COc1ccc(NC(=O)N(C)C[C@@H]2Oc3c(NC(=O)Nc4c(C)noc4C)cccc3C(=O)N([C@@H](C)CO)C[C@@H]2C)cc1	-0.5	1.7	-0.5	x	x
CC(=O)N1N=C(c2ccc(C)cc2)OC1c1ccc(C(C)C)cc1 (centres undefined)	-0.7	4.5	1.5	4.3*	115.5
CCCc1nc2ccc(C)cn2c1Cc1ccsc1	-0.1	5.3	5.6*	x	x
COC(=O)c1ccc2nc(C3CCCCC3)c(Cc3ccc(C)cc3)n2c1	1.0*	4.7	3.1	x	x
COc1ccc(C(=O)Nc2cc3c(cc2Cl)OCCCO3)cc1	-0.1	9.9	3.4	4.31*	133.8
Cc1nc2ccc(NC(=O)c3ccco3)cc2s1	-0.9	12.1*	0.8	1.11	68.8
CCCOc1ccc(C(=O)Nc2ccccc2[N+](=O)[O-])cc1	-0.4	13.1*	3.9	x	114.0
Nc1c(C(=O)N2CCN(CCc3ccccc3)CC2)cnn1-c1ccccc1	-0.1	-0.9	-0.2	x	x
COc1ccc(CNc2ccccc2)cc1Br	-0.4	3.0	-1.6	1.12	-6.8
COc1ccc(C(=O)NCCC2=CCCCC2)cc1	1.2*	10.4	5.6*	3.39*	153.7*
O=C(Nc1ccc(C(O)(C(F)(F)F)C(F)(F)F)cc1)c1c(F)cccc1F	-0.5	0.5	0.6	x	x
O=[N+]([O-])c1cc(-c2cnc3ccccc3n2)ccc1Oc1ccc(Cl)cc1	1.1*	3.2	1.1	1.37	17.7
Cc1occc1C(=O)Nc1sccc1C(N)=O	-1.1	4.7	-0.7	x	x
Cc1c(C=O)c2cc(OCc3ccccc3)ccc2n1C	-0.5	3.8	0.5	x	x
COc1ccc(C2CC(c3cccs3)=NN2C(=O)CN2CCCCC2)cc1 (centres undefined)	3.1*	2.1	0.3	1.38	5.4
NC(=O)c1ccccc1NC(=O)/C=C/c1ccccc1	-0.2	11.4*	2.0	3.57*	103.6

Assay outcomes from PubChem.
